# Records with an inconclusive call do not appear. Where a call stands in place of a potency, no number is given. Unmarked numbers belong to inactive results. The source made the active and inactive calls. The call rests on the fitted dose curve; in most records, active means well fitted curve in the direction sought with a large enough effect in the repeat runs; inconclusive means weak or mixed curves; inactive means no such curve, though single readings can be large; an effect the other way counts as inactive or inconclusive.
# What was measured:
# [1] = qHTS RealTime-Glo MT Cell Viability Assay in HEK293 cells - 16 hour (AID 1224872); further: top concentration of the series differs between compounds; nearly all actives have a fitted effect of over 50% in size
# In short: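 Cells + reagent dispensed (600 cells/well, HEK293) → 5 h at 37 C/5% CO2 → 23 nL compound in DMSO pinned → 40 h at 37 C → luminescence read at 0, 8, 16, 24, 32, 40 h.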
# [2] = qHTS RealTime-Glo MT Cell Viability Assay in HepG2 cells - 8 hour (AID 1224873); further: nearly all actives have a fitted effect of over 55% in size
# In short: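 HepG2 cells mixed with RealTime-Glo MT reagents (NanoLuc plus cell-permeant prosubstrate) were seeded at 600 cells/well, incubated 5 h at 37 C/5% CO2, then pinned with compounds in DMSO; nonlytic luminescence tracked viability during 40 h treatment.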
# [3] = qHTS RealTime-Glo MT Cell Viability Assay in HEK293 cells - 40 hour (AID 1224874); details: RealTime-Glo luminescence; max response: hits give low values; further: nearly all actives have a fitted effect of over 50% in size
# In short: (§1)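 qHTS format; HEK293 cells with NanoLuc/prosubstrate reagent, 37 C/5% CO2 for 5 h pre-dosing; compounds 23 nL in DMSO; luminescence at each time point reflects viable cells.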
# [4] = A CellTox Green Cytotoxicity Assay to monitor cytotoxicity in HEK293 cells - 24 hour (AID 1224875); further: nearly all actives have a fitted effect of over 45% in size; further: potency means the concentration at half of the fitted maximal effect; on activity change: series mostly up to about 77 µM
# In short: (§2)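 Each value comes from one timepoint of a single continuous run in which HEK293 cells with CellTox Green were exposed to compound for up to 40 h at 37 C, dye fluorescence rising with cell death.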
# [5] = A CellTox Green Cytotoxicity Assay to monitor cytotoxicity in HepG2 cells - 16 hour (AID 1224876); further: nearly all actives have a fitted effect of over 45% in size; further: potency means the concentration at half of the fitted maximal effect
# In short: (§3)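 Continuous culture of HepG2 cells with a membrane-impermeant DNA dye; rising fluorescence marks dead cells. Compound exposure lasted up to 40 h at 37 C, with reads every 8 h from 0 h.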
# [6] = qHTS RealTime-Glo MT Cell Viability Assay in HepG2 cells - 32 hour (AID 1224877); further: nearly all actives have a fitted effect of over 55% in size
# In short: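 Real-time, nonlytic viability: 600 HepG2 cells/well mixed with NanoLuc enzyme plus prosubstrate; 5 h settle, compound (DMSO) added by pintool; luminescence monitored over 40 h at 37 C.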
# [7] = A CellTox Green Cytotoxicity Assay to monitor cytotoxicity in HepG2 cells - 24 hour (AID 1224878); further: nearly all actives have a fitted effect of over 45% in size; further: potency means the concentration at half of the fitted maximal effect
# In short: as §3
# [8] = A CellTox Green Cytotoxicity Assay to monitor cytotoxicity in HepG2 cells - 40 hour (AID 1224879); further: nearly all actives have a fitted effect of over 40% in size; further: potency means the concentration at half of the fitted maximal effect
# In short: as §3
# [9] = qHTS RealTime-Glo MT Cell Viability Assay in HEK293 cells - 0 hour (AID 1224880); further: top concentration of the series differs between compounds; nearly all actives have a fitted effect of over 45% in size
# In short: as §1
# [10] = A CellTox Green Cytotoxicity Assay to monitor cytotoxicity in HEK293 cells - 32 hour (AID 1224881); further: nearly all actives have a fitted effect of over 40% in size; further: potency means the concentration at half of the fitted maximal effect
# In short: as §2
structure (smiles),measurement,setting,value
CCN(CC)c1ccc(C(=C2C=CC(=[N+](CC)CC)C=C2)c2cc(S(=O)(=O)O)ccc2S(=O)(=O)[O-])cc1,Potency,[1],inactive
same,Potency,[2],inactive
same,max response,[3],0.738%
same,Potency,[4],inactive
same,Potency,[5],inactive
same,Potency,[6],inactive
same,Potency,[7],inactive
same,Potency,[8],inactive
same,Potency,[9],inactive
same,Potency,[10],inactive
CN(C)CCN(Cc1ccc(Cl)cc1)c1ccccn1,Potency,[1],inactive
same,Potency,[2],inactive
same,max response,[3],-11%
same,Potency,[4],inactive
same,Potency,[5],inactive
same,Potency,[6],inactive
same,Potency,[7],inactive
same,Potency,[8],inactive
same,Potency,[9],inactive
same,Potency,[10],inactive
COC(C)(C)CCO,Potency,[1],inactive
same,Potency,[2],inactive
same,max response,[3],1.17%
same,Potency,[4],inactive
same,Potency,[5],inactive
same,Potency,[6],inactive
same,Potency,[8],inactive
same,Potency,[9],inactive
same,Potency,[10],inactive
OC[C@H]1O[C@@H](OCCc2ccc(O)cc2)[C@H](O)[C@@H](O)[C@@H]1O,Potency,[1],inactive
same,Potency,[2],inactive
same,max response,[3],7.46%
same,Potency,[4],inactive
same,Potency,[5],inactive
same,Potency,[6],inactive
same,Potency,[7],inactive
same,Potency,[8],inactive
same,Potency,[10],inactive
CCCCCC[C@@H](O)C/C=C\CCCCCCCC(=O)OC,Potency,[1],inactive
same,Potency,[2],inactive
same,max response,[3],0.122%
same,Potency,[4],inactive
same,Potency,[5],inactive
same,Potency,[6],inactive
same,Potency,[8],inactive
same,Potency,[9],inactive
same,Potency,[10],inactive
CC1=CCCC(C)(C)C12CCC(C)O2 (centres undefined),Potency,[1],inactive
same,Potency,[2],inactive
same,max response,[3],-12.5%
same,Potency,[4],inactive
same,Potency,[5],inactive
same,Potency,[6],inactive
same,Potency,[8],inactive
same,Potency,[9],inactive
same,Potency,[10],inactive
NC(N)=NCCC[C@H](N)C(=O)O,"activity change, negative = cytotoxicity",[1],5.7% [at 6.97 µM]
same,"viability change, negative = cytotoxic",[2],1.03% [at 6.97 µM]
same,max response,[3],2.97%
same,activity change,[4],"-20.5% [at 6.97 µM, hits give high values]"
same,cytotoxicity increase,[5],-5.32% [at 6.97 µM]
same,"activity change, negative = cytotoxic",[6],2.81% [at 6.97 µM]
same,cytotoxicity,[7],-6.35% [at 6.97 µM]
same,cytotoxicity increase,[8],-3.66% [at 6.97 µM]
same,cytotoxicity increase,[10],-21.7% [at 6.97 µM]
Nc1cccc(S(=O)(=O)c2cccc(N)c2)c1,Potency,[1],inactive
same,Potency,[2],inactive
same,max response,[3],-13.5%
same,Potency,[4],inactive
same,Potency,[5],inactive
same,Potency,[6],inactive
same,Potency,[7],inactive
same,Potency,[8],inactive
same,Potency,[10],inactive
O=C1OC(CN2CCOCC2)CN1/N=C/c1ccc([N+](=O)[O-])o1 (centres undefined),Potency,[1],inactive
same,Potency,[2],inactive
same,max response,[3],-0.929%
same,Potency,[4],inactive
same,Potency,[5],inactive
same,Potency,[6],inactive
same,Potency,[7],inactive
same,Potency,[8],inactive
same,Potency,[9],inactive
same,Potency,[10],inactive
Nc1cc(C(=O)O)c(O)c(S(=O)(=O)O)c1,Potency,[1],inactive
same,Potency,[2],inactive
same,max response,[3],9.59%
same,Potency,[4],inactive
same,Potency,[5],inactive
same,Potency,[6],inactive
same,Potency,[8],inactive
same,Potency,[9],inactive
same,Potency,[10],inactive
CCCC(=O)Nc1ccc(O)c(C(C)=O)c1,Potency,[1],inactive
same,Potency,[2],inactive
same,max response,[3],-1.71%
same,Potency,[4],inactive
same,Potency,[5],inactive
same,Potency,[6],inactive
same,Potency,[8],inactive
same,Potency,[9],inactive
same,Potency,[10],inactive
Cc1ncc(CO)c(C=O)c1O,Potency,[1],inactive
same,Potency,[2],inactive
same,max response,[3],0.556%
same,Potency,[4],inactive
same,Potency,[5],inactive
same,Potency,[6],inactive
same,Potency,[7],inactive
same,Potency,[8],inactive
same,Potency,[10],inactive
CCCCCCCCCCCCCCOS(=O)(=O)O,Potency,[1],inactive
same,Potency,[2],inactive
same,max response,[3],-13.8%
same,Potency,[4],43.6 µM (active)
same,Potency,[5],34.7 µM (active)
same,Potency,[6],inactive
same,Potency,[7],34.7 µM (active)
same,Potency,[8],34.7 µM (active)
same,Potency,[10],43.6 µM (active)
O=C(NCCO[N+](=O)[O-])c1cccnc1,Potency,[1],inactive
same,Potency,[2],inactive
same,max response,[3],0.0315%
same,Potency,[4],inactive
same,Potency,[5],inactive
same,Potency,[6],inactive
same,Potency,[7],inactive
same,Potency,[8],inactive
same,Potency,[9],inactive
same,Potency,[10],inactive
O=C(O)C(S)C(S)C(=O)O (centres undefined),Potency,[1],inactive
same,Potency,[2],inactive
same,max response,[3],3.09%
same,Potency,[5],inactive
same,Potency,[6],inactive
same,Potency,[7],inactive
same,Potency,[8],inactive
same,Potency,[9],inactive
C=CCOC(=O)CCC1CCCCC1,Potency,[1],inactive
same,Potency,[2],inactive
same,max response,[3],4.81%
same,Potency,[5],inactive
same,Potency,[6],inactive
same,Potency,[7],inactive
same,Potency,[8],inactive
same,Potency,[9],inactive
O=C(O)CC(=O)C(=O)O,Potency,[1],inactive
same,Potency,[2],inactive
same,max response,[3],-2.18%
same,Potency,[5],inactive
same,Potency,[6],inactive
same,Potency,[7],inactive
same,Potency,[8],inactive
same,Potency,[9],inactive
same,Potency,[10],inactive
NCC(=O)O,"activity change, negative = cytotoxicity",[1],4.48% [at 15.8 µM]
same,"viability change, negative = cytotoxic",[2],8.37% [at 15.8 µM]
same,max response,[3],8.51%
same,activity change,[4],"-2.36% [at 15.8 µM, hits give high values]"
same,cytotoxicity increase,[5],8.58% [at 15.8 µM]
same,"activity change, negative = cytotoxic",[6],0.863% [at 15.8 µM]
same,cytotoxicity increase,[8],1.98% [at 15.8 µM]
same,cytotoxicity increase,[10],1.64% [at 15.8 µM]
O=C(NCC1CN(c2ccc(N3CCOCC3=O)cc2)C(=O)O1)c1ccc(Cl)s1 (centres undefined),Potency,[1],inactive
same,Potency,[2],inactive
same,max response,[3],-20.3%
same,Potency,[4],inactive
same,Potency,[6],inactive
same,Potency,[9],inactive
same,Potency,[10],inactive
CNC(=O)CN(CCN(CCN(CC(=O)[O-])CC(=O)NC)CC(=O)[O-])CC(=O)[O-].O.[Gd+3],Potency,[1],inactive
same,Potency,[2],inactive
same,max response,[3],2.96%
same,Potency,[5],inactive
same,Potency,[6],inactive
same,Potency,[7],inactive
same,Potency,[8],inactive
same,Potency,[9],inactive
same,Potency,[10],inactive

# Reference: PubChem BioAssay (Tox21)
